Assay outcomes deposited in PubChem BioAssay by National Center for Advancing Translational Sciences (NCATS).
RORg inh – qHTS for inhibitors of ROR gamma transcriptional activity; Nuclear receptor ROR-gamma (Mus musculus), P51450; Drosophila S2 Gal4-RORgamma UAS-luciferase reporter, 20 h; Potency, µM (top dose mostly 53.6 µM), without a hit: at the highest dose activity change, negative = inhibition, actives largely listed as inhibitors; 310,000 tested, 5.4% active; AID 2551, 2010; also: nearly all actives have a fitted effect of over 60% in size
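Using a luciferase readout, inhibitors were identified by reduced reporter activity in Drosophila cells coexpressing a copper-inducible Gal4–ROR gamma fusion and UAS-driven Photinus luciferase, incubated 20 hr after 700 uM copper sulfate.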
Sfp inh – qHTS Assay for Inhibitors of Bacillus subtilis Sfp phosphopantetheinyl transferase (PPTase); 310,000 tested, 3.5% active; Biochemical Sfp PPTase activity, qHTS; 4'-phosphopantetheinyl transferase ffp (Bacillus subtilis), Q9F4F7; Potency, µM, inactives show largest response in the series, negative = inhibition, actives largely listed as inhibitors;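 also: the enzyme is Sfp with the accession as filed and its product quenches rhodamine fluorescence; 0% = enzyme reaction without inhibitor and -100% = no enzyme wells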
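Reaction rates are the 30-min fluorescence difference (ex 525, em 598 nm) in wells containing 15 nM Sfp, 5 uM rhodamine-CoA and 12.5 uM BHQ-2-YbbR at pH 7.6 with 10 mM MgCl2.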
Gal4-VP16 FLuc – VP16 counterscreen qHTS for inhibitors of ROR gamma transcriptional activity. Drosophila S2 Gal4-VP16 UAS-luciferase, luminescence, 20 h. 310,000 tested, 3.5% active. AID 2546, 2010. Potency, µM (doses to about 53.6 µM), for the others: top-dose activity, negative = inhibition, usual class: inhibitors;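 also: Gal4-VP16 expression switched on by copper sulfate through the metallothionein promoter; nearly all actives have a fitted effect of over 50% in size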
PLK1 PBD block – qHTS for Inhibitors of PLK1-PDB (polo-like kinase 1 - polo-box domain): Primary Screen; Serine/threonine-protein kinase PLK1 (Homo sapiens), P53350; Plk1 PBD binding of FITC phosphopeptide, fluorescence polarization; Potency, µM, without a hit: max response, negative = inhibition, usual class: inhibitors; 360,000 tested, 2.8% active; also: series mostly up to about 57 µM; nearly all actives have a fitted effect of over 65% in size
ALDH1A1 inh – qHTS Assay for Inhibitors of Aldehyde Dehydrogenase 1 (ALDH1A1) | Aldehyde dehydrogenase 1A1 (Homo sapiens), P00352 | Purified ALDH1A1, NADH fluorescence, propionaldehyde substrate | Potency, µM (top dose mostly 75.3 µM), for inactives: at the top dose activity, negative = inhibition, actives largely listed as inhibitors | 220,000 tested, 7.3% active | AID 1030, 2008; active = well fitted inhibition curve with a large enough effect, not every such curve was filed as active; inconclusive = small, poorly fitted or top-dose-only effect, or another doubt; inactive = no such curve, though single readings can be large or run the other way;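 also: plate controls were no enzyme wells and a reference inhibitor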
Target sequence (P00352 whole entry, looked up): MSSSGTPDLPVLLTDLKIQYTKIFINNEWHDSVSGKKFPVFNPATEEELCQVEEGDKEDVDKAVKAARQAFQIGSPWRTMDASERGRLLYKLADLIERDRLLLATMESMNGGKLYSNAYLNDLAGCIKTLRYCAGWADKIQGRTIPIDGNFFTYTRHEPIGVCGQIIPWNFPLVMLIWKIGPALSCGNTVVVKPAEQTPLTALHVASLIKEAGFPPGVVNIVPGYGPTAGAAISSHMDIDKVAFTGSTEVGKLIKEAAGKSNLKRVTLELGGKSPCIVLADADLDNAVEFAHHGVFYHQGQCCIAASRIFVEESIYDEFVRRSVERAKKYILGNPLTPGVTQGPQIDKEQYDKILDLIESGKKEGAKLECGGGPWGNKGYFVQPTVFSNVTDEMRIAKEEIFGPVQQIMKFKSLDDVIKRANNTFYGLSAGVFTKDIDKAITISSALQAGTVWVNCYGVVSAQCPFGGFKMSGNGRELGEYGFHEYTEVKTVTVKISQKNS
Active calls of the source: *; u = inconclusive; x = no result shown; ! = not confirmed by another sample; [ ] = dose if it differs, or a comment. Most compounds without a hit are left out; they make up all but 12% or so of the library. Unless noted, calls follow the shape of the dose curve; as a rule, active = well fitted curve in the direction sought with a large enough effect; inconclusive = small, poorly fitted or top-dose-only effect, or another doubt; inactive = no such curve, though single readings can be large; an effect the other way counts as inactive or inconclusive. Unless noted, % is scaled to controls: 0 for no effect and ±100 for the full control effect; potency is read from the fitted curve at half-maximal effect.

SMILES | RORg inh | Sfp inh | Gal4-VP16 FLuc | PLK1 PBD block | ALDH1A1 inh
NC(Cc1ccc(N(CCCl)CCCl)cc1)C(=O)O (stereo not drawn) | 0.5% | -14.2% | 5.7% | x | 31.6µM*
O=C1C=CC(=O)C=C1 | 11.2µM* | x | 0.6% | u | u
CN1CCN(C(=O)Cc2ccccc2)CC1 | 7.9% | 12.0% | 0.7% | -19.9% | x
S=c1[nH]nc(-c2ccccc2)n1C1C=CCCC1 (stereo not drawn) | -127.4% | -18.1% | 2.82µM* | -28.6% | u
O=C1Nc2cc(Cl)c(Cl)cc2N2CCNC[C@H]12 | u | -22.1% | u | x | u
CN1C(=O)C(=Cc2cn(CC(=O)N3CCCCC3)c3ccccc23)C(=O)N(C)C1=O | -10.2% | 2.4% | 2.3% | 13.4µM* | x
O=C(Oc1cccc2cccnc12)c1ccccc1 | 1.41µM* | -14.6% | u | x | 8.0%
O=c1[nH]c(=S)n(C2CC2)c(O)c1C=NCc1ccc(F)cc1 | 3.5% | 6.1% | 3.1% | -9.0% | x
C=CCN1C(=O)NC(=O)/C(=C/c2ccc(OC)c(COc3ccc(NC(C)=O)cc3)c2)C1=O | -2.3% | 44.7µM* | -5.5% | 10.6µM* | u
Cc1cc(O)c2c3c(c(=O)oc2c1)CCC(C)C3 (stereo not drawn) | u | 18.2% | 20µM* | -14.8% | x
Cc1c(C=C2C(=O)N(C)C(=S)N(C)C2=O)c2ccccc2n1CC(=O)NCC1CCCO1 (stereo not drawn) | -26.0% | 50.1µM* | 1.7% | 2.67µM* | x
ClCc1ccccn1 | -3.7% | x | -14.1% | x | 2.0%
COc1ccc(C(=O)OCC(=O)Nc2ccc([N+](=O)[O-])cc2OC)c(O)c1 | u | 17.6% | 4.2% | -0.5% | 6.8%
CCCN1CCCC2Cc3nc(N)ncc3CC21 (stereo not drawn) | -11.0% | 19.1% | -3.1% | x | 12.3%
CC1CCN(S(=O)(=O)c2ccc(NN=C(C#N)C#N)cc2)CC1 | u | 15.6% | u | x | u
COc1ccc(C(=O)Oc2cccc3cccnc23)cc1S(=O)(=O)N1CCOCC1 | 2.51µM* | 44.7µM* | 4.47µM* | 0.7% | u
O=[N+]([O-])c1cc(O)c(O)c([N+](=O)[O-])c1 | 22.4µM* | u | -7.0% | -1.9% | u
O=C1NC(=O)C(=Cc2ccc(OCCOc3ccc([N+](=O)[O-])cc3)cc2)C(=O)N1 | 8.8% | 50.1µM* | 5.8% | 2.67µM* | 17.8µM*
O=C1CCCN1C(=O)c1cncc(Br)c1 | -24.3% | 11.0% | 11.5% | -3.6% | 4.9%
CC(C)c1oc(=O)cc2c1[C@@H](O)[C@H]1OC(=O)[C@@]3(C)C[C@@H](O)[C@@H](O)[C@@]2(C)C13 (stereo partly drawn) | -32.1% | -2.9% | -17.9% | -2.1% | -3.6%
CC(=O)N1CCN(c2ccc([N+](=O)[O-])cc2C=C2C(=O)NC(=O)NC2=O)CC1 | -34.9% | -11.7% | 1.7% | u | 4.2%
CC(C)c1oc(=O)cc2c1[C@@H](O)[C@H]1OC(=O)[C@@]3(C)CC[C@@H](O)[C@@]2(C)C13 (stereo partly drawn) | 20µM* | 2.6% | 5.01µM* | -3.8% | -0.3%
COC(=O)C1CN(C#N)N(c2ccc(Cl)cc2)C12c1ccccc1-c1ccccc12 (stereo not drawn) | 0.562µM* | -17.3% | 0.794µM* | u | -5.7%
O=C(NC(O)C(Cl)(Cl)Cl)NC(O)C(Cl)(Cl)Cl (stereo not drawn) | 3.8% | 5.6% | 0.1% | x | x
O=S(=O)(O)C(=Cc1ccccc1)c1ccccc1 (tested in a mixture with another compound) | x | x | x | -0.8% | x
SMILES | RORg inh | Sfp inh | Gal4-VP16 FLuc | PLK1 PBD block | ALDH1A1 inh
N#CCCC#N | u | x | 0.4% | x | 28.2µM*
CN(C)CC1CSCCC1(O)c1ccccc1 (stereo not drawn) | -12.1% | 15.6% | -8.3% | -10.0% | 12.6µM*
Cc1sc2c(c1C)C(c1ccc(C(C)(C)C)cc1)=NCC(=O)N2CC(=O)Nc1nccs1 | 11.2µM* | 12.8% | u | -4.3% | u
CCOP(=S)(OCC)Oc1ccc([N+](=O)[O-])cc1 | -3.0% | x | 2.6% | x | 15.8µM*
O=C=NCCCCN=C=O | -0.6% | 7.7% | -4.8% | x | x
Cc1cccc(-n2c(C)nc3ccccc3c2=O)n1 | 16.1% | 15.7% | 1.1% | -0.9% | 10.1%
S=C(NCCc1ccccc1)NCCc1cnc[nH]1 | -0.3% | u | -9.4% | -5.1% | x
CN(C)c1ccc(C=C2C(=O)NC(=O)NC2=O)cc1 | x | x | x | 2.99µM* | x
CC(=O)OC[C@H](N)C(=O)c1ccccc1 | 2.7% | -0.9% | -5.9% | x | u
CCOC(=O)c1c(-n2c(C)cc(/C=C3\C(=O)NC(=O)N(C)C3=O)c2C)sc2c1CCCC2 | 1.9% | u | 1.8% | 2.67µM* | 0.2%
O=[N+]([O-])c1ccc(Cl)c([N+](=O)[O-])c1 | x | x | x | -25.0% | x
Nc1cncc(C(=O)O)c1 | -0.2% | 79.4µM*! | -1.5% | -16.3% | u
O=C(Cc1ccc(Cl)c(Cl)c1)N1CCCCC1CN1CCCC1 (stereo not drawn) | x | -26.7% | x | x | -1.2%
O=C(C1CCC(=O)N1C1CCCC1)N1CCC2(CC1)OCCO2 (stereo not drawn) | -2.3% | 11.5% | 0.2% | -2.7% | -7.1%
Cc1cc(S(=O)(=O)NCC(C)C)ccc1OCC(=O)N1CCN(Cc2ccccc2)CC1 | 20.6% | -14.6% | -20.7% | -18.7% | 17.8µM*
Cc1cccc(N2C(=O)NC(=O)C3(Cc4cc(C)ccc4N(C)C3)C2=O)c1 (stereo not drawn) | -3.7% | -6.9% | 3.0% | -22.6% | 8.91µM*
Cc1cc(C=C2C(=O)N(C)C(=O)N(C)C2=O)c(C)n1-c1ccccc1 | -15.9% | -3.2% | 9.1% | -3.9% | u
Cc1nnc(SCc2nc3ccccc3c(=O)n2-c2ccccc2Cl)n1N | -18.4% | 2.8% | 9.4% | -11.3% | 25.1µM*
COc1ccc2c(c1)CC1(CN2C)C(=O)NC(=O)N(c2ccc(C)cc2)C1=O (stereo not drawn) | -9.0% | -5.2% | -11.7% | -14.4% | u
COc1cc2[nH]c(=O)n(-c3ccc(C)cc3)c(=O)c2cc1OC | 12.8% | 11.7% | 0.9% | -10.9% | u
O=C(O)c1cc([N+](=O)[O-])cc([N+](=O)[O-])c1O | -6.8% | 2.9% | 0.7% | x | x
O=C(O)CC1OCC=C2CN3CCC45C6=CC(=O)C(=O)C([N+](=O)[O-])=C6NC4C1C2CC35 (stereo not drawn) | u | 14.1µM* | u | u | 8.2%
CC(C)c1ccc(C(c2c(O)c3ccccc3oc2=O)c2c(O)c3ccccc3oc2=O)cc1 | x | x | x | 21.2µM* | -3.7%[13.5 µM]
